Experiment [1] deals with Estrogen receptor beta (Homo sapiens) (UniProt Q92731). Kind of experiment: qHTS assay to identify small molecule agonists of the estrogen receptor beta (ER-beta) signaling pathway (AID 1259377; active = well fitted activation curve with a large enough effect in the signal ratio in the repeat runs, not every such curve was filed as active; the % refers to the signal ratio). In short, it runs like this:
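Agonist mode cell assay in GripTite HEK293T cells expressing an ER-beta fusion that drives beta-lactamase from an Upstream Activator Sequence; 16 hr compound exposure at 37C, then 2 h LiveBLAzer B/G FRET substrate at room temperature, fluorescence read-out.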
(In qHTS, concentration-response curves come from the screen itself.)

Experiment [2] shares this target. The experiment can be described thus: qHTS assay to identify small molecule antagonists of the estrogen receptor beta (ER-beta) signaling pathway (AID 1259378; active = well fitted inhibition curve with a large enough effect in the signal ratio in the repeat runs, not every such curve was filed as active; the % refers to the signal ratio). In short, it runs like this: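 ER-beta-UAS-bla HEK293T cells in 2% charcoal-stripped FBS medium treated with compound plus 1nM final 17-beta-estradiol for 16 hr at 37C. Beta-lactamase reporter read by FRET substrate fluorescence after 2 hours at room temperature.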

The nature of experiment [3]: qHTS assay to identify small molecule agonists of the androgen receptor (AR) signaling pathway in the presence of an antagonist - cell viability counter screen (AID 1259379). Also: nearly all actives have a fitted effect of over 25% in size. Also: potency is read from the fitted curve at half-maximal effect. In short, it runs like this: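 In MDA-kb2 cells (human breast carcinoma, MMTV-luciferase), compounds at 15 concentrations plus 3.0uM nilutamide; 16 hr, 37C, 0% CO2; CellTiter-Fluor fluorescence read for viability.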

Experiment [4] can be described thus: qHTS assay to identify small molecule agonists of the estrogen receptor beta (ER-beta) signaling pathway - cell viability counter screen (AID 1259380). Also: nearly all actives have a fitted effect of over 30% in size. In short, it runs like this:
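Viability of ER-beta-UAS-bla HEK293T cells was determined by CellTiter-Glo luminescence following 16 hr treatment with test compounds at 37C.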

A short description of experiment [5]: qHTS assay to identify small molecule antagonists of the estrogen receptor beta (ER-beta) signaling pathway - cell viability counter screen (AID 1259382). Also: series mostly up to about 92 µM; nearly all actives have a fitted effect of over 55% in size. The gist of the method:
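Tox21 10K library tested in qHTS format on ER-beta-bla HEK293T cells stimulated with 1nM E2; 16 hr treatment at 37C. Same-well CellTiter-Glo luminescence served as the cell viability measure.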

Experiment [6] addresses Estrogen receptor (Homo sapiens) (UniProt P03372). The experiment can be described thus: qHTS assay to identify small molecule agonists of the estrogen receptor alpha (ER-alpha) signaling pathway in the presence of an antagonist (AID 1259383; calls by dose curve; also: top concentration of the series differs between compounds; nearly all actives have a fitted effect of over 15% in size). The gist of the method: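 In VM7Luc4E2 cells, 4,000 per well, compounds at 15 concentrations were co-incubated 22hr at 37C with 10.0nM final ICI-182,780. Luminescence from the stably transfected 4×ERE-luciferase reporter was recorded 30min after ONE-Glo addition.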

Experiment [7] in a line: qHTS assay to identify small molecule agonists of the estrogen receptor alpha (ER-alpha) signaling pathway in the presence of an antagonist - cell viability counter screen (AID 1259386).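 Also: cells exposed to compounds for 22 h at 37 °C before the viability read; nearly all actives have a fitted effect of over 30% in size.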 Also: potency is read from the fitted curve at half-maximal effect. In short, it runs like this:
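Fluorescent CellTiter-Fluor viability signal from VM7Luc4E2 cells, with the reagent added during the final hour of a 22hr compound exposure at 37C in the presence of 10.0nM ICI-182,780.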

The target of experiment [8] is Progesterone receptor (Homo sapiens) (UniProt P06401). Kind of experiment: qHTS assay to identify small molecule agonists of the progesterone receptor (PR) signaling pathway (AID 1346784; calls by dose curve; also: nearly all actives have a fitted effect of over 30% in size). In short, it runs like this:
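Cells (PR-UAS-bla HEK 293T, GripTite) were plated in assay medium containing 2% charcoal-stripped FBS and incubated 6 hr. Test compounds in DMSO were added for 16 hr at 37C. FRET substrate was then loaded for 2 hr at room temperature before fluorescence reading.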

Experiment [9] has the same target. The experiment can be described thus: qHTS assay to identify small molecule antagonists of the progesterone receptor (PR) signaling pathway (AID 1346795; active = well fitted inhibition curve with a large enough effect in the signal ratio in the repeat runs, not every such curve was filed as active; the % refers to the signal ratio). The gist of the method: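 Antagonist mode: compounds tested against 1 nM (final) promegestone stimulation in HEK293T cells expressing PR-UAS-bla reporter, 16 hr at 37C, 5% CO2; beta-lactamase activity detected via B/G FRET substrate after 2 hr at room temperature.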

Experiment [10] can be described thus: qHTS assay to identify small molecule antagonists of the progesterone receptor (PR) signaling pathway - cell viability counter screen (AID 1346798). Also: series mostly up to about 92 µM; nearly all actives have a fitted effect of over 50% in size. The gist of the method:
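Counter screen for cytotoxicity: viability of PR-UAS-bla HEK293T cells was measured with CellTiter-Glo luminescence following 16 hr compound exposure in the presence of R5020.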

Experiment [11] is described as follows: qHTS assay to identify small molecule agonists of the progesterone receptor (PR) signaling pathway - cell viability counter screen (AID 1346799; calls by dose curve; also: nearly all actives have a fitted effect of over 45% in size). In short, it runs like this:
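Cells (PR-UAS-bla HEK293T) are plated at 3,000/well in 2% charcoal-stripped FBS medium, rested 6 hr, dosed and incubated 16 hr at 37C. CellTiter-Glo is then added and luminescence measured after 30 min at room temperature.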

The nature of experiment [12]: qHTS assay to identify small molecule antagonists of the TGF-beta/Smad signaling pathway - cell viability counter screen (AID 1346824). Also: nearly all actives have a fitted effect of over 50% in size. The gist of the method: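 SBE-bla HEK 293T cells, incubated overnight, then compound plus 0.25 ng/mL TGF-beta1 (stock added) for 5 hr at 37 C. Viability was read in the same wells by CellTiter-Glo luminescence after 30 min at room temperature.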

Experiment [13] can be described thus: qHTS assay to identify small molecule agonists of the TGF-beta/Smad signaling pathway - cell viability counter screen (AID 1346829). Also: top concentration of the series differs between compounds; nearly all actives have a fitted effect of over 45% in size. The gist of the method: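 Compound-treated SBE-bla HEK 293T cells (5 hr, 37 C) were assessed for viability with CellTiter-Glo in parallel with the reporter read.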
Experiment [14] in a line: qHTS assay to identify small molecule agonists of the TGF-beta/Smad signaling pathway (AID 1346859; active = well fitted activation curve with a large enough effect in the signal ratio in the repeat runs, not every such curve was filed as active; the % refers to the signal ratio; also: series mostly up to about 77 µM). In short, it runs like this: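 Reporter line: HEK 293T with stably integrated SBE-controlled beta-lactamase. Compound exposure lasts 5 hr at 37 C and 5% CO2; substrate loading follows for 2 hr at room temperature, with emission read at 460 and 530 nm.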
The target in experiment [15] is Thyrotropin-releasing hormone receptor (Homo sapiens) (UniProt P34981). The experiment can be described thus: qHTS assay to identify small molecule antagonists of the thyrotropin-releasing hormone receptor (TRHR) signaling pathway (AID 1346877; active = well fitted inhibition curve with a large enough effect in the repeat runs, not every such curve was filed as active; also: series mostly up to about 51 µM). The gist of the method: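 In this cell-based calcium flux format, HEK293 cells expressing TRHR received test compound for 5 min before the agonist TRH (1 nM final). Dye loading lasted 2 h at 37 °C.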
Chain of Thyrotropin-releasing hormone receptor (Homo sapiens) (P34981 whole entry, looked up): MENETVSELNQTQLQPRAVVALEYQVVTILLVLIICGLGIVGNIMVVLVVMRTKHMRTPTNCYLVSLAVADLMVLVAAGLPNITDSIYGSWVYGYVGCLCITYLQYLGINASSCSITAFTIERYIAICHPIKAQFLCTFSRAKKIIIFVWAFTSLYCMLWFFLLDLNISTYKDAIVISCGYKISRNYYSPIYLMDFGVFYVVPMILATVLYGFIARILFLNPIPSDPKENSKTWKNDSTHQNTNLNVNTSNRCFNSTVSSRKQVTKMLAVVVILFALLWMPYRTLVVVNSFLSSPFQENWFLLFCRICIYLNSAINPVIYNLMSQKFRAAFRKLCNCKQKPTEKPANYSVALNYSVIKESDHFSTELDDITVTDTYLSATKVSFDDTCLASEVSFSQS

For experiment [16] the target is unchanged. The experiment can be described thus: qHTS assay to identify small molecule agonists of the thyrotropin-releasing hormone receptor (TRHR) signaling pathway (AID 1346891; calls by dose curve; also: series mostly up to about 58 µM). In short, it runs like this: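 Cells: TRHR-Hek293, seeded and incubated 18 h. Dye loading: 2 h at 37 °C. Compound added from DMSO stock by pin tool. Read-out: kinetic calcium fluorescence over 3 min.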

Experiment [17] can be described thus: Human pregnane X receptor (PXR) small molecule agonists, qHTS cell viability counter screen (AID 1346977). Also: nearly all actives have a fitted effect of over 50% in size. Also: potency is read from the fitted curve at half-maximal effect. In short, it runs like this:
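Cytotoxicity counter screen run in the same wells as the PXR luciferase assay, using PXR-Luc HepG2 cells in charcoal-stripped serum medium. Viability: CellTiter-Fluor fluorescence after 24hr compound treatment.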

The target in experiment [18] is Androgen receptor (Homo sapiens) (UniProt P10275). The experiment can be described thus: qHTS assay to identify small molecule agonists of the androgen receptor (AR) signaling pathway in the presence of an antagonist (AID 1259381; calls by dose curve; also: nearly all actives have a fitted effect of over 15% in size). In short, it runs like this:
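Here, 15-concentration compound series were pin-transferred onto MDA-kb2 MMTV-luciferase cells already dosed with nilutamide (3.0uM final). After 16hr at 37C, ONE-Glo was added and luminescence read 30min later at room temperature.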

Experiment [19] in a line: qHTS assay to identify small molecule agonists or antagonists of the thyroid stimulating hormone receptor (TSHR) signaling pathway - wild type cell line counter screen (AID 1259384; calls by dose curve). In short, it runs like this: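 Wild-type Hek293 cells, 800/well, 18 h at 37C, then compound with Ro20-1724 for 30 min RT. cAMP by HTRF (cAMP-d2/anti-cAMP cryptate), 1 h RT, fluorescence read. 15 concentrations, triplicates.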

The target in experiment [20] is Thyrotropin receptor (Homo sapiens) (UniProt P16473). Kind of experiment: qHTS assay to identify small molecule antagonists of the thyroid stimulating hormone receptor (TSHR) signaling pathway (AID 1259385; calls by dose curve; also: nearly all actives have a fitted effect of over 20% in size). The gist of the method:
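TSHR-HEK293 cells (800/well) plated 18 h, then compounds with Ro20-1724 and TSH at 1.5 ng/mL final, 30 min at room temperature. cAMP quantified by HTRF (cAMP-d2/anti-cAMP-cryptate, 1 h); 15 concentrations in triplicate.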

Results filed as inconclusive are left out. The source made the active and inactive calls. Unless noted, calls follow the shape of the dose curve; as a rule, active = well fitted curve in the direction sought with a large enough effect in the repeat runs; inconclusive = weak or mixed curves; inactive = no such curve, though single readings can be large; an effect the other way counts as inactive or inconclusive.

Chain of Progesterone receptor (Homo sapiens) (P06401 whole entry, looked up): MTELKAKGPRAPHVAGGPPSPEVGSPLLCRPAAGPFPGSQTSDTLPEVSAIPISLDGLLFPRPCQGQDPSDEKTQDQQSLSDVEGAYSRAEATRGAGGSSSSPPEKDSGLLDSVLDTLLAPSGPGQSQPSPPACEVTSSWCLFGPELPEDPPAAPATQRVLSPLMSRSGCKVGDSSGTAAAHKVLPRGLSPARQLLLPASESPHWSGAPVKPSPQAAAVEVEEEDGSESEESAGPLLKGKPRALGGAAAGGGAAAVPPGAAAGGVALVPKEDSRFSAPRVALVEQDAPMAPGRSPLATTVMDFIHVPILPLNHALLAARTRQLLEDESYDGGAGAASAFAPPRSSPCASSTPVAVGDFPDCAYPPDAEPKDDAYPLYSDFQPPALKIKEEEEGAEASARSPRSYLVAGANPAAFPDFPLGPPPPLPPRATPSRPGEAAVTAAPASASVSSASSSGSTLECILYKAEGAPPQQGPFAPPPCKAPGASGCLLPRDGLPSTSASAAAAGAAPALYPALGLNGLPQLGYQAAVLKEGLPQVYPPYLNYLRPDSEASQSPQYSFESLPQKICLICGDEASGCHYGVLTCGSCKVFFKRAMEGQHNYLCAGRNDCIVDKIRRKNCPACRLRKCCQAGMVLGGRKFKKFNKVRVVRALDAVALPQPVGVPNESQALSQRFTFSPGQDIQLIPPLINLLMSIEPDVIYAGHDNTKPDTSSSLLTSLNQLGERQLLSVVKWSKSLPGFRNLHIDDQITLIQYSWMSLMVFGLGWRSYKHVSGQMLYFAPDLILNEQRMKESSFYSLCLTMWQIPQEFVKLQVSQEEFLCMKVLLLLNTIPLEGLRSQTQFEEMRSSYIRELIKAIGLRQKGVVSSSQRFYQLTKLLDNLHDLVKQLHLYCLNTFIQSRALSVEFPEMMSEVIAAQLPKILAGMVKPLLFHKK
Chain of Estrogen receptor (Homo sapiens) (P03372 whole entry, looked up): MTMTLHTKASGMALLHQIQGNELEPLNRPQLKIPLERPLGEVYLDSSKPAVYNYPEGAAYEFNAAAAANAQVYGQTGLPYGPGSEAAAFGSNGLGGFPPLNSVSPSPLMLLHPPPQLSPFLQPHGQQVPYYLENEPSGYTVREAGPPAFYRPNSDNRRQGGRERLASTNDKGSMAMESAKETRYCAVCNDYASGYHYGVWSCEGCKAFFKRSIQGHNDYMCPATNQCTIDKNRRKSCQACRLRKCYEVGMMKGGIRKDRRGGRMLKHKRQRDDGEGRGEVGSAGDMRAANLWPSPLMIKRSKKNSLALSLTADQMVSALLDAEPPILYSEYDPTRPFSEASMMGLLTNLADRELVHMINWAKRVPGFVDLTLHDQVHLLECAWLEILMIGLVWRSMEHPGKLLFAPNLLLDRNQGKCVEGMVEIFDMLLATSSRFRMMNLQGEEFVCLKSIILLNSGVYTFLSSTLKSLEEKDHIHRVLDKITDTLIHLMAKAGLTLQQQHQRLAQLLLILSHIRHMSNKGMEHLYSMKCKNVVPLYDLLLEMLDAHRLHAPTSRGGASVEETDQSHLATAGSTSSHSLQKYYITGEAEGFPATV
Chain of Estrogen receptor beta (Homo sapiens) (Q92731 whole entry, looked up, the tested form may be a part): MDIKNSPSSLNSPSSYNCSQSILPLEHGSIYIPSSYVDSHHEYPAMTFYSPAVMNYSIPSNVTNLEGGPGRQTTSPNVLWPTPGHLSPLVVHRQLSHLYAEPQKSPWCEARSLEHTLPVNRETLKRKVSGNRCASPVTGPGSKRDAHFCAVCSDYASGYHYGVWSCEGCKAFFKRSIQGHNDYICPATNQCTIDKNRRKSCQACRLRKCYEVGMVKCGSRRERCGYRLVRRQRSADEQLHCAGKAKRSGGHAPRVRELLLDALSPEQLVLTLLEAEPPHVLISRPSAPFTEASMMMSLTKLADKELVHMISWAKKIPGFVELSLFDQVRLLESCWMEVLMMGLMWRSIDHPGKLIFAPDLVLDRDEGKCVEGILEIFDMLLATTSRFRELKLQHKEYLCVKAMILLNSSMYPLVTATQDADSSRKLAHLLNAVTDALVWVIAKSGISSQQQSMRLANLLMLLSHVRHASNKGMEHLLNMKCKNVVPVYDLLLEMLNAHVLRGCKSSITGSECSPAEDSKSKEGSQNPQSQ
Chain of Thyrotropin receptor (Homo sapiens) (P16473 whole entry, looked up): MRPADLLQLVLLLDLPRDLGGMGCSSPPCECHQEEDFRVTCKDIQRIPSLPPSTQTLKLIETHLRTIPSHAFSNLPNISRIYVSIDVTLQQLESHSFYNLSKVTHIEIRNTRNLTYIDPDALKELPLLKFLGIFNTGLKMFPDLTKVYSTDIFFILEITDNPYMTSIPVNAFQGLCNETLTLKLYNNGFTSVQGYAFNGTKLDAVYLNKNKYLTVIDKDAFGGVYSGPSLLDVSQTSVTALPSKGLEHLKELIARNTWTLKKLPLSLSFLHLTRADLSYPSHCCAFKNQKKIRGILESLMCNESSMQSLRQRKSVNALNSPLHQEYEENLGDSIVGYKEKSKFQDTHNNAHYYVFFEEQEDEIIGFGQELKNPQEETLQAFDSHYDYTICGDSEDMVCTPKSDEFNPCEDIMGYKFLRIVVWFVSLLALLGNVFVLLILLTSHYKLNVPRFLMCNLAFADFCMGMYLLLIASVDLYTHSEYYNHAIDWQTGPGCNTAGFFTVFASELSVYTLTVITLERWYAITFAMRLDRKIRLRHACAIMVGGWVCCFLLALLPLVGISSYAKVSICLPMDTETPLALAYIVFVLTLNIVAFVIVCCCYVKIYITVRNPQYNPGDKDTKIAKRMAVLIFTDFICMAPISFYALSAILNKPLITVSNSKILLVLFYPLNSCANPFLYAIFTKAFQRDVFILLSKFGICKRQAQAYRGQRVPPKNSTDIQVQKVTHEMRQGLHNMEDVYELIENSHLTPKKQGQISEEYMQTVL
Chain of Androgen receptor (Homo sapiens) (P10275 whole entry, looked up): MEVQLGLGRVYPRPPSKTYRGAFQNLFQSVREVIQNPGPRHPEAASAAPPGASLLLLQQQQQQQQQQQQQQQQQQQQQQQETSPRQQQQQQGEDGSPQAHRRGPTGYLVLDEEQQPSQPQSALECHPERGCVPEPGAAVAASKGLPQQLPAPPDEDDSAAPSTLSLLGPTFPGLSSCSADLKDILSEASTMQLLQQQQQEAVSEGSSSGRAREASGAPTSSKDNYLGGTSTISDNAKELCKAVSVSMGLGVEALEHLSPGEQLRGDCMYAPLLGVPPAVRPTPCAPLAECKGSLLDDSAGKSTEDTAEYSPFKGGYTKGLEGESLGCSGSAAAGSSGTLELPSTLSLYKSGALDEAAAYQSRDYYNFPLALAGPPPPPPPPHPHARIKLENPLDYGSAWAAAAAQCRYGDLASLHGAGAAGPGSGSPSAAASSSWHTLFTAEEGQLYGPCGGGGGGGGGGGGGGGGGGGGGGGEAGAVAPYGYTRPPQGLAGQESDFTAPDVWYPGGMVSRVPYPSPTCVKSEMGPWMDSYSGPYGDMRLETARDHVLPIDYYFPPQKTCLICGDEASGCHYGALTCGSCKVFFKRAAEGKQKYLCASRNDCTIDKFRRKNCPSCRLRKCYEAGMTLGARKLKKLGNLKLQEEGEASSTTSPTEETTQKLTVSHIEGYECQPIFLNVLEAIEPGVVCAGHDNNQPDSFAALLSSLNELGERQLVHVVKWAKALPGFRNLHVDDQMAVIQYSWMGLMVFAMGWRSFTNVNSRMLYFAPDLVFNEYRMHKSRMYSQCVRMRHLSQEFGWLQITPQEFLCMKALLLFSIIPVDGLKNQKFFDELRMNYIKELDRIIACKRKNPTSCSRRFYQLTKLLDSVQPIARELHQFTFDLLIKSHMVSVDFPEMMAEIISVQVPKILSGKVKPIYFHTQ

In the case of `c1ccc(Cc2ccccc2)cc1`, the Potency entry in experiment [1], in [2], in experiment [3], in experiment [4], in experiment [7] and in experiment [8] was “inactive” throughout. The Potency entry in experiment [9], in [10], in experiment [11], in experiment [16] and in experiment [17] was “inactive” each time. Also, the result in [5], in experiment [6], in experiment [12], in [13], in experiment [14] and in [15] was inactive.

Regarding `CCCCOCCOC(=O)COc1cc(Cl)c(Cl)cc1Cl`, the Potency result in experiment [1], in experiment [2], in experiment [3], in experiment [4], in experiment [18] and in [7] was “inactive” each time. In addition, the Potency entry in experiment [8], in [9], in experiment [10], in [11] and in [16] was “inactive” throughout. The outcome in experiment [5], in experiment [19], in experiment [20], in experiment [12], in experiment [14] and in experiment [15] was inactive.

For the molecule `CC(=O)NC(=O)c1ccccc1O`, the Potency entry in [1], in experiment [2], in experiment [3], in experiment [4], in [7] and in [8] was “inactive” throughout. The Potency entry in experiment [9], in experiment [10], in experiment [11], in [16] and in experiment [17] was “inactive” each time. Also, the molecule was called inactive in experiment [5], in experiment [6], in [19], in experiment [20], in experiment [12] and in [13]. In addition, the molecule was called inactive in experiment [14] and in [15].

Take `CC1=NN(c2cc(S(=O)(=O)O)ccc2Cl)C(=O)C1N=Nc1ccccc1` (configuration not stated): the Potency entry in [1], in experiment [2], in experiment [4], in experiment [8], in experiment [9] and in [10] was “inactive” throughout. Besides, the Potency result in experiment [11] and in [16] was “inactive” in each case. The Potency is 27.3 µM (active) in experiment [3], 27.3 µM (active) in [7] and 61.1 µM (active) in experiment [17]. For the same molecule, the call in [5], in experiment [6], in experiment [20], in experiment [12], in experiment [13] and in [14] was inactive. Besides, the outcome in experiment [15] was inactive.

On to `CCOCC(C)O` (configuration not stated), for which the Potency result in [1], in [2], in experiment [3], in experiment [4], in experiment [7] and in experiment [8] was “inactive” in each case. Moreover, the Potency result in experiment [9], in [10], in experiment [11], in experiment [16] and in [17] was “inactive” throughout. Further, the result in experiment [5], in experiment [6], in [20], in experiment [12], in [14] and in [15] was inactive.

For `CCOC(=O)C1=NOC(c2ccccc2)(c2ccccc2)C1`, the Potency entry in [1], in experiment [2], in [3], in [4], in experiment [7] and in [8] was “inactive” throughout. For the same molecule, the Potency entry in experiment [9], in experiment [10], in experiment [11], in experiment [16] and in experiment [17] was “inactive” throughout. Further, the result in experiment [5], in [6], in experiment [19], in experiment [20], in experiment [12] and in experiment [13] was inactive. The outcome in experiment [14] and in experiment [15] was inactive.

With `CC1=CC(=O)[C@H]2C[C@@H]1C2(C)C`, the Potency entry in experiment [1], in experiment [2], in experiment [3], in experiment [4], in [7] and in [8] was “inactive” each time. For the same molecule, the Potency result in [9], in [11], in experiment [16] and in experiment [17] was “inactive” each time. The outcome in experiment [5], in experiment [6], in [12], in [14] and in experiment [15] was inactive.

As to `CCCCc1ccc2c(n1)[C@@H](c1ccc(OC)cc1C[C@H](C)C(=O)O)[C@H](C(=O)O)[C@H]2c1ccc2c(c1)OCO2`, the Potency entry in [1], in [2], in experiment [3], in [4], in experiment [7] and in [8] was “inactive” in each case. Also, the Potency result in [11] and in [17] was “inactive” in each case. The result in experiment [5], in [6], in [19], in [20], in [12] and in [13] was inactive. The result in experiment [14] was inactive.

Values taken from PubChem BioAssay (Tox21).
